RecA splice inh – Mtb RecA intein splicing inhibition; cell-free RecA intein splicing, fluorescence; inhibition, % (test concentration not listed); 0.75% of 290,000 active; AID 2221; in the data active means inhibition above about 30%; inconclusive means no clear call, values can overlap the other calls;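 further: 0% = vehicle wells and 100% = reference inhibitor control wells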
FBA Mtb inh – inhibitors of M. tuberculosis fructose-bisphosphate aldolase | AID 588726 | 2.3% of 360,000 active | purified M. tuberculosis FBA, fluorescence read-out | inhibition, % at 1 µM | P9WQA3; in the data active means inhibition above about 27%;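 further: 0% = vehicle and 100% = reference inhibitor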
Mtb betalactam – beta-lactam sensitization of Mtb H37Rv | M. tuberculosis H37Rv growth with meropenem, percent inhibition | inhibition, % at 25 µM | 0.27% of 330,000 active | AID 434955; call rule not given here;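 further: growth measured after seven days incubation then overnight dye step; 0% = bacteria only wells and 100% = bacteria with antibiotic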
CCHF vOTU inh – blocks the CCHF virus ovarian tumor domain protease; 0.55% of 370,000 active; inhibition, % at 11.5 µM; CCHFV vOTU protease, Pep-AMC fluorescence; AID 651958; further: 0% = vehicle wells with enzyme and 100% = no enzyme wells
GDH-TPI inh – counter-screen for M. tuberculosis FBA inhibitors: GDH-TPI coupled enzymes; GDH-TPI coupled enzyme counterscreen, NADH absorbance; inhibition, % at 4.8 µM; 1.2% of 360,000 active; AID 588335;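 further: 0% = DMSO wells and 100% = wells lacking the enzyme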
GFP chromo cs – counter-screen: blocks GFP chromophore formation; 83% of 2,100 active; cell-free GFP chromophore formation, fluorescence; EC50, µM; shares compounds with RecA splice inh; call rule not given here
* marks the source's active call; other numbers are inactive results; ? = inconclusive; / = no result given. Sampled rows, rich in hits. Any-hit rate of the full collection: about 4.2%. Unless noted, no stated cut-off is given here; in the data, active means inhibition above about 30%; inactive means the rest.

SMILES	RecA splice inh	FBA Mtb inh	Mtb betalactam	CCHF vOTU inh	GDH-TPI inh	GFP chromo cs
Cc1nc(NS(=O)(=O)c2ccccc2)sc1C(=O)NN	0	2	-1	-1	11	/
Cc1ccc(N2C(=O)C(Cl)=C(N3CCOCC3)C2=O)cc1Cl	74*	-1	92	-17	16	?
Cc1cc(=O)n(-c2ccc(O)cc2)[nH]1	97*	3	29	27	19	2.2*
COc1ccc(-c2cc(C(F)(F)F)nc(S(C)(=O)=O)n2)cc1	72*	7	96	25	39*	14*
Cn1c(SCC(=O)NCC2CCCO2)ncc(C(=O)Nc2ccc(F)cc2)c1=O (stereo not given)	39*	3	54	-6	-7	0.89*
O=C(Nc1cccc(F)c1)N1CCC(c2ccccc2)CC1	38*	-3	4	12	-1	>38
O=C(NCC1CCCO1)c1ccccc1 (stereo not given)	-1	-6	-14	-3	-2	/
CCCCS(=O)(=O)N1CCN(S(=O)(=O)c2cccs2)CC1	-2	-2	-5	-9	5	/
CC(=O)Nc1ccc(NC(=O)CSc2ncc(C(=O)Nc3ccc(F)cc3)c(=O)n2C)cc1	32*	3	3	-8	12	>38
COC(=O)C1CN(C2CCCC2)CCS(=O)(=O)N1Cc1ccc(C)cc1 (stereo not given)	/	/	/	-4	/	/
CC1CCCN(C(=O)COc2ccc(NC(=O)c3cccs3)cc2)C1 (stereo not given)	44*	1	4	7	-2	>38
O=C(CCC1CCCN(C(=O)c2ccco2)C1)NCc1ccccc1F (stereo not given)	-1	2	-4	-10	27	/
O=C(OCCN1CCCC12CCC(c1ccccc1)CC2)c1ccccc1 (stereo not given)	/	/	/	7	/	/
COC(=O)c1cc2c(c3c4cc(C)ccc4n(S(=O)(=O)c4ccc(C)cc4)c13)C(=O)N(C)C2	/	/	/	13	/	/
N#CC(C#N)=NNc1ccc(-n2ccc(C(F)(F)F)n2)cc1	79*	-2	25	9	14	6.4*
Cc1ccc(S(=O)(=O)/N=C2/C=C(C3C(=O)CC(C)(C)CC3=O)C(=O)c3ccccc32)cc1	85*	1	8	108*	5	9.9*
CSc1nnc(NC(=O)C23CC4CC(CC(C4)C2)C3)s1	-1	-4	6	-15	-2	>38
COc1ccc2oc(C(=O)OCC(=O)N3CCN(S(=O)(=O)c4ccccc4)CC3)c(C)c2c1	0	26	-11	1	-1	/
Cc1cccc(N(Cc2ccccc2)C(=O)CCl)c1	58*	0	/	16	-8	9.9*
CCOc1ccccc1N1CCN(C(=O)c2ccc(-c3ccc(OC(C)=O)cc3)cc2)CC1	31*	3	76	6	6	>38
COC(=O)[C@]12C[C@H](CC(=O)N3CCC(c4ccccc4)CC3)C(=O)N(Cc3ccco3)C1=C[C@H](C(C)C)O[C@@H]2C1CC1	/	/	/	15	/	/
C=CCN1[C@@H](CC(C)C)COc2cccc(N3CCCC3)c2S1(=O)=O	/	/	/	13	/	/
COc1ccc(C(=O)Nc2c(O)ccc3ccccc23)cc1	0	-3	34	-1	-6	/
COc1cccc(Nc2c(Nc3cccc(OC)c3)c(=O)c2=O)c1	-6	7	2	6	6	/
CN(CC(=O)Nc1ccccc1Cl)C(=O)COC(=O)c1cccs1	/	2	-4	-14	7	/
SMILES	RecA splice inh	FBA Mtb inh	Mtb betalactam	CCHF vOTU inh	GDH-TPI inh	GFP chromo cs
Cc1cc(=O)oc2cc(NC(=O)c3cc(F)ccc3F)ccc12	/	7	-2	-9	13	/
Cc1c(N2C(=O)CS/C2=N\N=C\c2ccc(Cl)cc2)c(=O)n(-c2ccccc2)n1C	-2	1	?	15	10	/
CCS(=O)(=O)Nc1cccc(C2=NN(S(=O)(=O)CC)C(c3cccs3)C2)c1 (stereo not given)	1	0	3	12	2	/
CCCCCn1c(N)c(C(=O)NCc2cccs2)c2nc3ccccc3nc21	82*	/	-12	0	/	3.2*
O=C1C[C@H](C(=O)Nc2ccc(Cl)cc2)[C@@H](c2ccccc2)O1	/	/	/	-3	/	/
CCN(CC)c1ccc(NC(=O)COC(=O)C2CCN(c3ccc(C(F)(F)F)cn3)CC2)cc1	/	0	/	-3	4	/
O=C1C(Cl)=C(Nc2ccc(O)cc2)C(=O)c2ccccc21	95*	1	8	26	5	2.5*
COC(=O)c1cccc(N2C(=O)C(Cl)=C(N3CCOCC3)C2=O)c1	68*	-2	97	4	17	5.2*
CCCc1nn(-c2ccccc2)c2c1C(c1cccs1)C(C#N)=C(N)O2 (stereo not given)	67*	-6	4	-9	-2	16*
COc1cc(C(c2c(C)[nH][nH]c2=O)c2c(C)[nH][nH]c2=O)cc(Cl)c1O	88*	-9	0	-12	-11	0.74*
CCN(CC)CCNC(=O)c1ccc2c(c1NCCO)C(=O)c1ccccc1C2=O	78*	-1	28	59*	0	6.9*
Cc1nn(CCC(=O)NNC(=O)Nc2ccccc2)c(C)c1[N+](=O)[O-]	/	/	/	-7	/	/
O=C(N/N=C/c1ccc([N+](=O)[O-])o1)c1ccc(O)cc1	56*	-5	99	10	40*	>38
CC(=O)NCCn1c(SCC(=O)NCc2ccco2)nc2ccccc2c1=O	67*	0	10	3	2	25*
O=C(Nc1ccc(Oc2ncnc3cc(Cl)ccc23)nc1)c1cccs1	-2	1	-3	0	-11	/
O=C(CNC(=O)c1ccccc1)N/N=C/c1ccc([N+](=O)[O-])o1	58*	-1	100	25	15	>38
C/C(CC(=O)Nc1cc(C)ccn1)=N\NC(=O)c1ccncc1	75*	6	99	3	18	17*
CC1=CC(=Nc2c(C)n(C)n(-c3ccccc3)c2=O)C=CC1=O	57*	/	0	/	/	27*
CC(C)[C@H](NC(=O)OC(C)(C)C)c1nnc(S(=O)(=O)Cc2c(F)cccc2Cl)o1	56*	-3	17	-5	3	23*
COc1cc2cc(Oc3ccc4ccc(=O)oc4c3)c(=O)oc2cc1O[C@@H]1O[C@H](CO)[C@@H](O)[C@H](O)[C@H]1O	/	16	2	-11	19	/
COc1ccc(OC)c(C2C(C#N)=C(N)Oc3c2c(C)nn3-c2cccc(Cl)c2)c1 (stereo not given)	37*	1	10	27	10	38*
CCOC(=O)[C@@]12CCCC3=C1N(CCC3)C(=O)[C@H]2CC(=O)NCc1ccccc1	/	/	/	5	/	/
Cc1ccc(Cn2cc(COC(=O)N3CCOCC3)nn2)cc1	/	/	/	10	/	/
CCN1C(=O)c2c(C)nc3ccccc3c2C1=O	47*	0	-1	/	5	2.2*
COc1ccc(-c2c(=O)n(OC)c3ccccc3[n+]2[O-])cc1OC	42*	-4	-1	16	11	>38
CCc1ccc(C2C(C#N)=C(N)C(C#N)(C#N)C3=CCC(C(C)(C)C)CC32)cc1 (stereo not given)	30*	5	20	/	0	15*
O=S(=O)(Cc1ccccc1)Nc1ccccc1	-7	-1	3	-3	5	/
Cc1[nH]nc2c1C(c1c[nH]c3ccccc13)C(C#N)=C(N)O2 (stereo not given)	90*	1	1	9	11	7.5*
Cc1cc2nc(CS)[nH]c2cc1C	-8	8	0	1	6	/

Bioassay records: PubChem, several laboratories
